# According to paper PMC7862700, “An all-to-all approach to the identification of sequence-specific readers for epigenetic DNA modifications on cytosine”:
# Tests used:
# Assay in all cases: DAPPL (digital affinity profiling via proximity ligation, sequencing); 10 mM Tris-HCl pH 7.5, 50 mM NaCl, 1 mM DTT, 4% glycerol, room temperature, 30 min; GST-TFs on glutathione beads, 16-mer random dsDNA library, 0.1% formaldehyde crosslink after washing; high values mean tight binding
# FEV = biological target: T1, FEV (Homo sapiens, UniProt Q99581 1-238); settings: protein: recombinant; tags: N-terminal GST; dsDNA, one strand shown
# T1 sequence: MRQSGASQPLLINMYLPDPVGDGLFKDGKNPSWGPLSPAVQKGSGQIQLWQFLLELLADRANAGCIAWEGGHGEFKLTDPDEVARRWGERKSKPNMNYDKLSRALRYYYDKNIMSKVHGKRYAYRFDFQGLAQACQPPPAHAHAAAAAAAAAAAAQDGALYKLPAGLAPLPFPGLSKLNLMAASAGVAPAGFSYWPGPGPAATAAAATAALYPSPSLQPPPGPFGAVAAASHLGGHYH
# In short: (§1)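 In yeast, human transcription factors were expressed with a GST fusion, then pulled down on glutathione beads and given DNA barcodes. Pooled with a tag-only sample, they were exposed to 200 nmole of a 16-mer random double-stranded DNA library (Tris/NaCl/DTT/glycerol buffer, room temperature, 30 min), washed, crosslinked with 0.1% formaldehyde, proximity-ligated using BsaI/T4 ligase for 1 h at 37 °C, PCR-amplified and read on an Illumina NextSeq500. Each hexamer's frequency of reads for a factor, divided by the matching frequency for the tag-only sample, gives the binding signal.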
# ETV5 = ETV5 (Homo sapiens, UniProt P41161 1-510); settings: protein: recombinant; tags: N-terminal GST; dsDNA, one strand shown
# In short: as §1
# HSF1 = HSF1 (Homo sapiens, UniProt Q00613 1-529); settings: protein: recombinant; tags: N-terminal GST; chain copies: 3; dsDNA, one strand shown
# In short: as §1
# SPIC = biological target: T2, SPIC (Homo sapiens, UniProt Q8N5J4 1-248); settings: protein: recombinant; tags: N-terminal GST; dsDNA, one strand shown
# T2 sequence: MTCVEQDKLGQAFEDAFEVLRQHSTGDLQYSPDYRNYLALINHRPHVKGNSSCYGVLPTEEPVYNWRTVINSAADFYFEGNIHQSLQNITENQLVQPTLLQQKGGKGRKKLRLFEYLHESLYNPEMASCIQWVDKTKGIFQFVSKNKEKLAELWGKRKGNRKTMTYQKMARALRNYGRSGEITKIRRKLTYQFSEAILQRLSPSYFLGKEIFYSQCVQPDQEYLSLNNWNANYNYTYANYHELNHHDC
# In short: as §1
# ELF4 = ELF4 (Homo sapiens, UniProt Q99607 1-663); settings: protein: recombinant; tags: N-terminal GST; dsDNA, one strand shown
# In short: as §1
# ELK4 = biological target: T3, ELK4 (Homo sapiens, UniProt P28324-2 1-405); settings: protein: recombinant; tags: N-terminal GST; dsDNA, one strand shown
# T3 sequence: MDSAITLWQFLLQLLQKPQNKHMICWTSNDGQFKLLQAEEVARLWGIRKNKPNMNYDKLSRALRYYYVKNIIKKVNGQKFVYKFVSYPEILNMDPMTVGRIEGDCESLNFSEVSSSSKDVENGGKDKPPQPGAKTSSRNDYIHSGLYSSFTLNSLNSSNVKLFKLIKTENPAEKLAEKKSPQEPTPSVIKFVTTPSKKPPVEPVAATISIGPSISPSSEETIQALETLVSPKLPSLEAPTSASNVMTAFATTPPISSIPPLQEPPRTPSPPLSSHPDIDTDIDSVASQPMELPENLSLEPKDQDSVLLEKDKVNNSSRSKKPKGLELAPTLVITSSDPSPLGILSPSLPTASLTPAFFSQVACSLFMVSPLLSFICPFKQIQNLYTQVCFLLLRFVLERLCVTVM
# In short: as §1
# ETV2 = biological target: T4, ETV2 (Homo sapiens, UniProt O00321 1-342); settings: protein: recombinant; tags: N-terminal GST; dsDNA, one strand shown
# T4 sequence: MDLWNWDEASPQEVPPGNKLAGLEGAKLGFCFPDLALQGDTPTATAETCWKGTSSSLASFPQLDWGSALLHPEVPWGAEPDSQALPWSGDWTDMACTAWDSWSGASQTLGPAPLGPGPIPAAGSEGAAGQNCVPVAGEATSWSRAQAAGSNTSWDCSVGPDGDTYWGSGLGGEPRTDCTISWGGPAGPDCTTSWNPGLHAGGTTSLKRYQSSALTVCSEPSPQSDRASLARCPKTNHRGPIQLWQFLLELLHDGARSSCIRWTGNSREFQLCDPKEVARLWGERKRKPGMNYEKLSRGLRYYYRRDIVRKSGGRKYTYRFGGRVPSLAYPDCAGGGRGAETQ
# In short: as §1
# ELF3 = biological target: T5, ELF3 (Homo sapiens, UniProt P78545 1-371); settings: protein: recombinant; tags: N-terminal GST; dsDNA, one strand shown
# T5 sequence: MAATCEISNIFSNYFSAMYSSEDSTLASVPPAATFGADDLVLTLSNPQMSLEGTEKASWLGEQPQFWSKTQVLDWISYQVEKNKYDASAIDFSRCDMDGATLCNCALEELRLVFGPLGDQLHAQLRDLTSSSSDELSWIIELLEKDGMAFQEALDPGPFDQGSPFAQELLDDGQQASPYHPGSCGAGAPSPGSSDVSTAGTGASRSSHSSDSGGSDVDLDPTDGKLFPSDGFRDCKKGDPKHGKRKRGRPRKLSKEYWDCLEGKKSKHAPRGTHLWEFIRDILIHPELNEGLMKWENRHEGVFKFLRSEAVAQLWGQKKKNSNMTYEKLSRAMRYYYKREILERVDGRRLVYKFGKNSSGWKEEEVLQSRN
# In short: as §1
# CRX = CRX (Homo sapiens, UniProt O43186 1-299); settings: protein: recombinant; tags: N-terminal GST; dsDNA, one strand shown
# In short: as §1
# Sequence of HSF1 (Q00613 whole entry): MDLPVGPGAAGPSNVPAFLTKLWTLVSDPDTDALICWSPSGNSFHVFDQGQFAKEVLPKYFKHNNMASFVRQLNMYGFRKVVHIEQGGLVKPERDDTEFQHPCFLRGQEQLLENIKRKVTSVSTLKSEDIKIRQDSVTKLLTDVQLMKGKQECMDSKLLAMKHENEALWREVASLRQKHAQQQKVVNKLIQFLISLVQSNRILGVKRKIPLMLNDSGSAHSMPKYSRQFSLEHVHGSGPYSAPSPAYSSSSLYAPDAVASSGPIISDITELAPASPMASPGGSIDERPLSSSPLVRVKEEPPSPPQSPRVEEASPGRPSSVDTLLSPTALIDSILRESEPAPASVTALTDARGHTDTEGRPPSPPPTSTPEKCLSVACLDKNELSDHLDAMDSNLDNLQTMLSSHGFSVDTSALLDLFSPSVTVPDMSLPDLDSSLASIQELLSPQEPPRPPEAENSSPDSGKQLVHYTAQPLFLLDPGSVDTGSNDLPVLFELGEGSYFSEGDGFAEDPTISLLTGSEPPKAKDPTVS
# Sequence of CRX (O43186 whole entry): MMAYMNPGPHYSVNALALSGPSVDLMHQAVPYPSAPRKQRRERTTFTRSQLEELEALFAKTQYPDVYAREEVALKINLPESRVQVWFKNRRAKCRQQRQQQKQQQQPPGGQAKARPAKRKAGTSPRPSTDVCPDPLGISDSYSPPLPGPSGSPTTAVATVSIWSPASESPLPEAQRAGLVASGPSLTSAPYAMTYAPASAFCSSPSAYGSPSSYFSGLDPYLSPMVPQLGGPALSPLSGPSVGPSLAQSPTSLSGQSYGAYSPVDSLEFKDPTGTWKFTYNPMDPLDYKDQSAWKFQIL
# Sequence of ELF4 (Q99607 whole entry): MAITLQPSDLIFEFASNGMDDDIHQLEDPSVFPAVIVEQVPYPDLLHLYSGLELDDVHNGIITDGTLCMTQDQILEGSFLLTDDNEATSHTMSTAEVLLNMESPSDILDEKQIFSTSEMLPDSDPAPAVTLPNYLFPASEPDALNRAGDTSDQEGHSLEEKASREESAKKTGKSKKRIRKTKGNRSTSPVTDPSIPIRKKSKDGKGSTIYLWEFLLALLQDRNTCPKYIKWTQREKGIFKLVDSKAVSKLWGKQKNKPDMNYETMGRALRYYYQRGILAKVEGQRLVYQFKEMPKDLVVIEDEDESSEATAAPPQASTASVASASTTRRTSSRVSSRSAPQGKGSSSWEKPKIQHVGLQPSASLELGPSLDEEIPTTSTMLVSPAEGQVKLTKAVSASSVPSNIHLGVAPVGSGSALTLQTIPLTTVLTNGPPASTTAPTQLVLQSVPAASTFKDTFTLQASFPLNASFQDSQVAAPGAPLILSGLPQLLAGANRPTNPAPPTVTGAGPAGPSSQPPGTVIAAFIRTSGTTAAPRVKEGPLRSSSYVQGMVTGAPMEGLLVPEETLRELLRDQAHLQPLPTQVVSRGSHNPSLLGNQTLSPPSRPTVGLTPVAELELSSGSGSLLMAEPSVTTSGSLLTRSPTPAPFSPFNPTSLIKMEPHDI
# Sequence of ETV5 (P41161 whole entry): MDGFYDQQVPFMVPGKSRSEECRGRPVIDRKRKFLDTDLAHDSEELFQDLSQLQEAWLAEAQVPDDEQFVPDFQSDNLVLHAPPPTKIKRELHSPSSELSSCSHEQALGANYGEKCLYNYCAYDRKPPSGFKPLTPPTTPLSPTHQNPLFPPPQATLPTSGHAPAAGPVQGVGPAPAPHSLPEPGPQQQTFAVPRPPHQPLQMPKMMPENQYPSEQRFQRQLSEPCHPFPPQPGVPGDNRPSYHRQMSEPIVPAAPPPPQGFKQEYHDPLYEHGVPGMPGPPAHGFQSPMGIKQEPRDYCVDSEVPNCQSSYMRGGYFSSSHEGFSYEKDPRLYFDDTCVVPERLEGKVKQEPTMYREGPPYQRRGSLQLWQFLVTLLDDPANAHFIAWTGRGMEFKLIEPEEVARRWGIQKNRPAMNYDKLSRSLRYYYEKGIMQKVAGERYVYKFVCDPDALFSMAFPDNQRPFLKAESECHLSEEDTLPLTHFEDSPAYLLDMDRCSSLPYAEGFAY
sequence,measurement,setting,value
ATAGAA,binding signal,FEV,"1.04 fold enrichment (6-mer frequency, TF over GST control)"
same,binding signal,ETV5,"1.05 fold enrichment (6-mer frequency, TF over GST control)"
same,binding signal,HSF1,"1.93 fold enrichment (6-mer frequency, TF over GST control)"
same,binding signal,SPIC,"1.03 fold enrichment (6-mer frequency, TF over GST control)"
same,binding signal,ELF4,"1.1 fold enrichment (6-mer frequency, TF over GST control)"
same,binding signal,ELK4,"1.02 fold enrichment (6-mer frequency, TF over GST control)"
same,binding signal,ETV2,"1.01 fold enrichment (6-mer frequency, TF over GST control)"
same,binding signal,ELF3,"1 fold enrichment (6-mer frequency, TF over GST control)"
same,binding signal,CRX,"1.28 fold enrichment (6-mer frequency, TF over GST control)"
